CSC inhib = cancer stem cell viability inhibitors, primary screen, luminescence; cancer stem cell-like cells viability; inhibition, % at 7.5 µM; actives 1.1% (n = 300,000); in the data active means inhibition above about 75%; tested in HMLE shEcad cells
Beta cell apopt = inhibitors of cytokine-induced beta cell apoptosis, primary screen, luminescence; protection from apoptosis, % (test concentration not listed); actives 0.8% (n = 300,000); AID 435005, 2010; INS-1E cytokine-induced death, ATP luminescence, 48 h; percent of positive-control rescue, neutral wells zero;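 active means Every replicate reaches about 75%, or at least half do and their mean reaches it too, limit read from the data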;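 further: 0% = cytokine-treated negative control wells and 100% = positive control rescue; higher means more ATP so stronger rescue from cytokine killing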
Jurkat NFkB inh = inhibitors of induced NF-kB luciferase reporter, primary screen, TCR NF-kB activation inhibitor project, cell-based, luminescence, uHTS. Jurkat, PMA/ionomycin-induced NF-kB luciferase reporter. inhibition, % at 4 µM. actives 0.53% (n = 330,000). AID 435003, 2010; in the data active means inhibition above about 50%
Mdm2 MdmX PPI = inhibitors of human Mdm2-MdmX association, primary screen, cell-based, luminescence, split luciferase, SaOS-2, uHTS; Protein Mdm4 (Homo sapiens) + E3 ubiquitin-protein ligase Mdm2 (Homo sapiens), …; SaOS-2 split-luciferase Mdm2/MdmX complementation; inhibition, % at 8 µM; actives 3% (n = 330,000);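 active means inhibition of at least 50% at 8 µM in the primary screen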
Target sequence (O15151 whole entry, looked up): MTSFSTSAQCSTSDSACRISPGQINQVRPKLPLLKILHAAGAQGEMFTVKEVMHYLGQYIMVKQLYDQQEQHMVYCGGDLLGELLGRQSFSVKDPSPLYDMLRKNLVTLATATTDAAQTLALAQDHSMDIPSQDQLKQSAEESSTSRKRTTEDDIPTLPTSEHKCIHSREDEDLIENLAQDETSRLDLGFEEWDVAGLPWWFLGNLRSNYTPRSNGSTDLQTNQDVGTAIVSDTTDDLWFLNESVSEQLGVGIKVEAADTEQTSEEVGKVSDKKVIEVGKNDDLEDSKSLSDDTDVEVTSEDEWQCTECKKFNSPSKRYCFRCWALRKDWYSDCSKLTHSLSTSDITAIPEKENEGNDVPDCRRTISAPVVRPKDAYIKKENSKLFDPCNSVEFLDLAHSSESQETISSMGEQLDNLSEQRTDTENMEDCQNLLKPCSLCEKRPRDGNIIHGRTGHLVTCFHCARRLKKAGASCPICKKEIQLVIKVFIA
Target sequence (Q00987 whole entry, looked up): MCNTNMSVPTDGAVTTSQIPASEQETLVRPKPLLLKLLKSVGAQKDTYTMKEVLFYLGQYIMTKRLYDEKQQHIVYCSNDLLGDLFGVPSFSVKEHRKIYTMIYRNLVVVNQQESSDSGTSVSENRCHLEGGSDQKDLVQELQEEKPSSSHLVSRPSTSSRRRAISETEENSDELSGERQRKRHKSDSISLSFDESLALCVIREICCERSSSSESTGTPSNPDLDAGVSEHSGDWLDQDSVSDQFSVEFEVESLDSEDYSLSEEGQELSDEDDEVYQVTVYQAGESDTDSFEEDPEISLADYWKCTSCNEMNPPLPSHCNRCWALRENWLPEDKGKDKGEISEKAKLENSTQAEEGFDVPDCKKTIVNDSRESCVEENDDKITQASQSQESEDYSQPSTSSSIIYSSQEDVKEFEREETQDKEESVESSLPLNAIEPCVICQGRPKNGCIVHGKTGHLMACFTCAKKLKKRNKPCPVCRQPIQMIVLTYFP
Gli-Sufu antag = Gli-Sufu pathway antagonists, primary screen, luciferase luminescence, Sufu-KO-LIGHT cells, uHTS. Sufu-KO-LIGHT fibroblasts, Gli luciferase reporter luminescence. inhibition, % at 5 µM. actives 0.74% (n = 340,000);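 active means inhibition above about 55%, limit read from the data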;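 further: 0% = DMSO-treated cells and 100% = wells with medium but no cells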
697 NFkB inh = inhibitors of PMA/ionomycin-induced NF-kB reporter, 697 cells, primary screen, B-cell NF-kB inhibitor project, cell-based, luminescence, uHTS | 697 B-cell NF-kB luciferase reporter, 16 h | inhibition, % at 4 µM | actives 0.33% (n = 330,000); in the data active means inhibition above about 35%
Mdm2-MdmX conf = Mdm2-MdmX complex disruptors, retested hits, confirmation, luminescence, single concentration; Mdm2-MdmX binding, luminescent assay; inhibition, % at 8 µM; actives 55% (n = 10,000); shares compounds with Mdm2 MdmX PPI; in the data active means inhibition above about 40%
Full FLuc ctr = full-length luciferase signal inhibition, confirmation, counter-screen for Mdm2/MdmX interaction inhibitor project, cell-based, single concentration, SaOS-2; SaOS-2 full-length luciferase counterscreen, luminescence; shares compounds with Mdm2 MdmX PPI; inhibition, % at 8 µM; AID 504607, 2011; actives 77% (n = 6,200);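 active means mean inhibition at 8 µM reaching about 37%, which flags the compound as non-specific, limit read from the data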;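 further: p53-null SaOS-2 cells with luciferase driven by a doxycycline-inducible promoter; compound on cells about two nights before reading with doxycycline added after day one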
Numbers without * were called inactive; . = no result given. Shown are actives, neighbours in structure and some others; about 4.5% of the full set was active somewhere.

SMILES	CSC inhib	Beta cell apopt	Jurkat NFkB inh	Mdm2 MdmX PPI	Gli-Sufu antag	697 NFkB inh	Mdm2-MdmX conf	Full FLuc ctr
CCN1CCN(c2ccc(S(=O)(=O)N3CCOCC3)cc2NC(=O)/C=C/c2ccc(C)cc2)CC1	-8.2	.	3.6	25.7	27.6	5.2	.	.
O=C(CSc1nc2ccccc2c(=O)n1-c1ccccc1)N1CCc2ccccc21	-0.6	8.4	1.2	54.9*	11.3	3.8	68.0*	80.6*
COC(=O)C1=C(Nc2ccc(C)cc2)C=C(C)C(C(=O)OC)C1c1cccc(OC)c1 (stereo not drawn)	-0.9	10.5	21.4	52.9*	10.4	-15.9	56.9*	62.0*
CCOC(=O)C1CCN(C(=O)c2c(C)oc3c2C(=O)c2ccccc2C3=O)CC1	59.8	102.0*	22.5	57.9*	43.0	-2.1	45.2*	67.0*
CC1CCCN(C(=O)COC(=O)C2=COCCO2)C1 (stereo not drawn)	-5.2	-5.1	-9.7	0.5	-13.0	-10.1	.	.
c1ccc2c(c1)nc(N1CCOCC1)c1ccccc12	-3.2	-3.9	2.0	17.7	5.8	8.2	.	.
COc1cccc(OC)c1C(=O)NC(=O)Oc1c(F)cccc1F	-21.9	1.6	3.7	11.8	3.2	-26.1	.	.
c1ccc(CNc2c(-c3cccc(SC4CCCCC4)c3)nc3ccccn23)cc1	102.4*	124.1*	-15.3	71.5*	29.3	-19.1	-0.8	.
COc1ccccc1CN1CC(C(=O)NCc2ncccc2C)CCC1=O (stereo not drawn)	-4.1	.	10.6	7.8	-5.6	5.9	.	.
Cc1ccc(NS(=O)(=O)c2cccc3nsnc23)cc1[N+](=O)[O-]	-2.8	-5.4	-8.3	11.2	4.2	-13.3	.	.
COc1ccc(-c2cc(=O)n(-c3nc4ccccc4[nH]3)[nH]2)cc1	104.4*	34.6	6.7	93.0*	-20.5	-2.1	12.7	.
c1cnc2ccc(C(c3nnnn3C3CCCCC3)N3CCCCC3)cc2c1 (stereo not drawn)	-6.5	6.5	-21.8	-9.0	5.1	-18.6	.	.
Cc1ccc(OCC(=O)N/N=C\c2c(C)[nH]n(-c3ccccc3)c2=O)c([N+](=O)[O-])c1	16.2	86.6*	-8.6	52.4*	.	-17.3	27.1	.
CCCCNc1c(-c2ccc(Sc3ccc(OC)cc3)cc2)nc2cc(C)ccn12	61.1	12.2	-6.6	79.6*	41.2	-2.1	10.1	.
Cc1ccc(N2C(=O)CC(Sc3nc4ccccc4o3)C2=O)cc1Cl (stereo not drawn)	-6.5	-9.6	-12.1	89.2*	4.5	-19.2	8.4	.
COc1ccc(CCNC(=O)CSc2nc3scc(-c4ccccc4)c3c(=O)[nH]2)cc1	2.5	1.4	-7.4	-16.8	-1.1	4.7	.	.
COc1ccc(C(=O)OCC(=O)c2ccc[nH]2)c(OC)c1	-3.5	4.2	-49.1	-35.8	-51.6	-36.1	.	.
O=C(Cc1ccc(S(=O)(=O)N2CCOCC2)s1)OCc1ccc(Cl)cc1	.	-3.3	6.2	5.7	-1.7	21.8	.	.
CC[N+](C)(C)CC/C=C1/c2ccccc2Sc2ccc(Cl)cc21	-8.2	3.9	-6.8	34.0	5.3	-6.9	.	.
CCN(CC)S(=O)(=O)c1cc(NC(=O)c2cc(-c3ccccn3)nc3ccccc23)ccc1C	4.4	12.2	9.2	52.5*	17.4	-15.0	4.8	.
O=C(CCCCC(=O)Nc1ccc(F)cc1)Nc1ccc(F)cc1	3.9	4.2	-1.1	-3.3	34.3	3.8	.	.
Cc1onc(-c2ccccc2Cl)c1C(=O)O/N=C(\N)c1ccc([N+](=O)[O-])o1	3.0	68.4	9.3	60.4*	-5.2	25.9	39.5	70.5*
COCCN(C(=O)Nc1ccc(OC)cc1)c1nc2ccccc2s1	5.5	5.8	-5.2	5.6	-3.4	-31.5	.	.
COC(=O)COc1ccc(/C=C2/SC(=O)N(CC(=O)N3CCCC3)C2=O)cc1Br	-15.3	.	-14.5	56.0*	-5.4	1.8	11.2	.
OCCN1CCN(CC/C=C2/c3ccccc3Sc3ccc(Cl)cc32)CC1	14.1	-6.1	2.7	60.8*	-6.0	15.8	23.9	.
SMILES	CSC inhib	Beta cell apopt	Jurkat NFkB inh	Mdm2 MdmX PPI	Gli-Sufu antag	697 NFkB inh	Mdm2-MdmX conf	Full FLuc ctr
CC(C)N(CCn1c(SCC(=O)Nc2cccnc2Cl)nc2ccccc2c1=O)C(C)C	.	-1.0	-13.9	10.3	25.6	-6.2	.	.
Cc1ccc2nc(NC(=O)C3CCN(S(=O)(=O)c4cccc5nsnc45)CC3)sc2c1	22.4	-3.0	-1.8	55.0*	-14.6	-26.9	18.2	.
CCC(=O)N1CC2(CC(c3cccc(NC(=O)COc4ccc(Cl)cc4)c3)=NO2)C[C@@H]1C(N)=O (stereo partly drawn)	.	.	-4.7	0.4	.	0.0	.	.
Cc1ccc(Cn2c(SCC(C)C)nc3c2c(=O)[nH]c(=O)n3C)cc1	-5.8	0.8	7.7	60.0*	1.2	-6.6	28.9	.
COc1ccc(C2(C)NC(=O)N(CC(=O)Nc3ccc(C)cc3Br)C2=O)cc1OC (stereo not drawn)	-13.1	-3.2	-15.2	21.2	-0.4	17.8	.	.
Cc1ccc(-c2cc(C(=O)Nc3cc(C)on3)c3ccccc3n2)cc1	3.0	1.7	4.6	-10.8	-11.5	-11.1	.	.
CN1/C(=C/c2cccc[n+]2CCO)Sc2ccccc21	-9.3	14.9	-0.2	0.8	13.3	-13.4	.	.
CCOC(=O)COc1ccc(/C=C/[N+](=O)[O-])c(OCC(=O)OCC)c1	5.8	9.9	1.6	100.2*	4.2	-1.5	70.3*	23.7
O=C(Nc1ccc(N2CCN(C(=O)c3ccccc3)CC2)cc1)c1ccc2c(c1)OCCO2	20.0	.	-22.8	7.5	6.8	-79.4	.	.
COc1ccc(/C=N/Nc2cc(C)nc3ccc(Br)cc23)cc1	107.4*	100.2*	31.3	97.5*	19.5	-6.7	24.6	.
CCn1c(=O)c2c(n3c(=S)[nH]nc13)-c1ccccc1CC21CCCCC1	-0.9	-5.4	-2.5	14.9	-1.8	-1.5	.	.
Cc1ccc2nc(NC(=O)CN(C)S(=O)(=O)c3cccc4nsnc34)sc2c1	62.0	24.9	41.0	54.8*	-15.5	-74.0	69.3*	58.0*
Cc1cc(/C=C2\SC(=Nc3ccccc3)NC2=O)c(C)n1-c1ccc(S(N)(=O)=O)cc1	55.5	17.8	-0.9	61.5*	16.5	13.1	49.5*	57.1*
